From the supplement of paper PMC7411054
Counter-ions that a name gives are not always drawn.

What was measured:
Conditions in all cases: treatment time: 24 h
A549-ACTB-RAB5A [1] = test: lowest phenotypically active concentration; higher = less potent
Outline: (§1)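 Each of fifteen gene-edited A549, HepG2 and WPMY1 reporter lines, marked with BFP for segmentation and GFP and RFP/FusionRed, was treated in four wells at 0.3, 1, 3 or 9 µM for 24 h prior to live imaging. Normalisation of per-well live-cell features used solvent control wells. Deviation needed ≥3 of 4 wells beyond the 95th percentile of control Euclidean distances, and reproducibility needed a median replicate Pearson correlation above the 95th percentile of non-replicates. Both were required for phenotypic activity.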

A549-GM130-SQSTM1 [2] = test: as above
Outline: as §1

A549-ACTB-RAB5A [3] = test: phenotypically active (imaging signature differs from DMSO and reproducible) at any of 0.3-9 uM (binary (1 = active, 0 = inactive)); higher = active
Outline: as §1

A549-CANX-COX4 = test: as above
Outline: as §1

A549-GM130-SQSTM1 [4] = test: as above
Outline: as §1

A549-TP53BP1-CLTA = test: as above
Outline: as §1

A549-TUBA1B-RELA [5] = test: as above
Outline: as §1

HepG2-ACTB-RAB5A [6] = test: as above
Outline: as §1

HepG2-CANX-COX4 = test: as above
Outline: as §1

HepG2-GM130-SQSTM1 = test: as above
Outline: as §1

HepG2-TP53BP1-CLTA = test: as above
Outline: as §1

HepG2-TUBA1B-RELA = test: as above
Outline: as §1

WPMY1-ACTB-RAB5A = test: as above
Outline: as §1

WPMY1-CANX-COX4 = test: as above
Outline: as §1

WPMY1-GM130-SQSTM1 [7] = test: as above
Outline: as §1

WPMY1-TP53BP1-CLTA = test: as above
Outline: as §1

WPMY1-TUBA1B-RELA = test: as above
Outline: as §1

A549-TUBA1B-RELA [8] = test: lowest phenotypically active concentration; higher = less potent
Outline: as §1

HepG2-ACTB-RAB5A [9] = test: as above
Outline: as §1

WPMY1-GM130-SQSTM1 [10] = test: as above
Outline: as §1

SMILES	lowest phenotypically active concentration (A549-ACTB-RAB5A [1]) [µM]	lowest phenotypically active concentration (A549-GM130-SQSTM1 [2]) [µM]	phenotypically active (A549-ACTB-RAB5A [3])	phenotypically active (A549-CANX-COX4)	phenotypically active (A549-GM130-SQSTM1 [4])	phenotypically active (A549-TP53BP1-CLTA)	phenotypically active (A549-TUBA1B-RELA [5])	phenotypically active (HepG2-ACTB-RAB5A [6])	phenotypically active (HepG2-CANX-COX4)	phenotypically active (HepG2-GM130-SQSTM1)	phenotypically active (HepG2-TP53BP1-CLTA)	phenotypically active (HepG2-TUBA1B-RELA)	phenotypically active (WPMY1-ACTB-RAB5A)	phenotypically active (WPMY1-CANX-COX4)	phenotypically active (WPMY1-GM130-SQSTM1 [7])	phenotypically active (WPMY1-TP53BP1-CLTA)	phenotypically active (WPMY1-TUBA1B-RELA)	lowest phenotypically active concentration (A549-TUBA1B-RELA [8]) [µM]	lowest phenotypically active concentration (HepG2-ACTB-RAB5A [9]) [µM]	lowest phenotypically active concentration (WPMY1-GM130-SQSTM1 [10]) [µM]
CC#CC(=O)N1CCC[C@H]1c1nc(-c2ccc(C(=O)Nc3ccccn3)cc2)c2c(N)nccn12 [acalabrutinib]	9	9	1 (active)	0 (inactive)	1 (active)	0 (inactive)	0 (inactive)	0 (inactive)	0 (inactive)	0 (inactive)	0 (inactive)	0 (inactive)	0 (inactive)	0 (inactive)	0 (inactive)	0 (inactive)	0 (inactive)			
O=C([C@H](Cc1cccc(C(F)(F)F)c1)NS(=O)(=O)c1cc(F)c2c(c1)CCNC2)N1CCCC1 [(S)-PFI 2 hydrochloride]	9	9	1 (active)	0 (inactive)	1 (active)	0 (inactive)	0 (inactive)	0 (inactive)	0 (inactive)	0 (inactive)	0 (inactive)	0 (inactive)	0 (inactive)	0 (inactive)	0 (inactive)	0 (inactive)	0 (inactive)			
CCCNCC(O)COc1ccccc1C(=O)CCc1ccccc1 (configuration not stated) [propafenone]	9	9	1 (active)	0 (inactive)	1 (active)	1 (active)	1 (active)	1 (active)	0 (inactive)	0 (inactive)	0 (inactive)	1 (active)	1 (active)	1 (active)	1 (active)	1 (active)	0 (inactive)	9	9	3
CCCCOc1cc(C(=O)NCCN(CC)CC)c2ccccc2n1 [cinchocaine]	3	9	1 (active)	0 (inactive)	1 (active)	1 (active)	1 (active)	0 (inactive)	0 (inactive)	0 (inactive)	1 (active)	0 (inactive)	1 (active)	0 (inactive)	0 (inactive)	0 (inactive)	0 (inactive)	9		
NS(=O)(=O)c1nn2cc(-c3ccccc3)nc2s1	9	9	1 (active)	0 (inactive)	1 (active)	1 (active)	0 (inactive)	1 (active)	1 (active)	1 (active)	0 (inactive)	1 (active)	1 (active)	0 (inactive)	1 (active)	1 (active)	1 (active)		9	9
CC(C)(C)c1ccc2cc(C#N)c(C#N)cc2c1	3	3	1 (active)	0 (inactive)	1 (active)	0 (inactive)	0 (inactive)	0 (inactive)	0 (inactive)	0 (inactive)	0 (inactive)	0 (inactive)	0 (inactive)	0 (inactive)	0 (inactive)	0 (inactive)	0 (inactive)			
O=C(NOCC1CC1)c1ccc(F)c(F)c1Nc1ccc(I)cc1Cl	≤ 0.3	1	1 (active)	0 (inactive)	1 (active)	1 (active)	1 (active)	1 (active)	1 (active)	1 (active)	1 (active)	1 (active)	0 (inactive)	0 (inactive)	0 (inactive)	0 (inactive)	0 (inactive)	9	≤ 0.3	
COc1ccc(CCNCc2ccc(OCc3ccc(Cl)nc3)c(OC)c2)cc1OC [SBE 13 hydrochloride]	3	9	1 (active)	0 (inactive)	1 (active)	1 (active)	1 (active)	1 (active)	0 (inactive)	0 (inactive)	1 (active)	1 (active)	1 (active)	1 (active)	1 (active)	1 (active)	1 (active)	3	9	9
CC/C(=C(\CC)c1ccc(O)c(CN(CC)CC)c1)c1ccc(O)c(CN(CC)CC)c1	≤ 0.3	≤ 0.3	1 (active)	0 (inactive)	1 (active)	1 (active)	1 (active)	1 (active)	0 (inactive)	1 (active)	1 (active)	1 (active)	1 (active)	1 (active)	1 (active)	1 (active)	1 (active)	≤ 0.3	1	1
COc1cc(C(C)=O)ccc1OCCCN1CCC(c2noc3cc(F)ccc23)CC1 [iloperidone]	3	9	1 (active)	0 (inactive)	1 (active)	0 (inactive)	1 (active)	0 (inactive)	0 (inactive)	0 (inactive)	0 (inactive)	0 (inactive)	0 (inactive)	0 (inactive)	0 (inactive)	0 (inactive)	0 (inactive)	3		
O=C(O)Cc1cccc(OCCCN(Cc2cccc(C(F)(F)F)c2Cl)CC(c2ccccc2)c2ccccc2)c1 [GW 3965 hydrochloride]	9		1 (active)	1 (active)	0 (inactive)	0 (inactive)	0 (inactive)	0 (inactive)	1 (active)	0 (inactive)	0 (inactive)	1 (active)	0 (inactive)	0 (inactive)	0 (inactive)	0 (inactive)	0 (inactive)			
Cc1noc(C)c1Cn1cc(C#N)c2cc(Oc3ccc(NC(=O)[C@@H]4CCCN4)cc3)ccc21	9	9	1 (active)	0 (inactive)	1 (active)	1 (active)	1 (active)	0 (inactive)	0 (inactive)	1 (active)	1 (active)	1 (active)	1 (active)	1 (active)	1 (active)	1 (active)	1 (active)	9		9
COc1cc2ncnc(Nc3ccc(Cl)cc3F)c2cc1OC	9	3	1 (active)	0 (inactive)	1 (active)	1 (active)	1 (active)	0 (inactive)	0 (inactive)	0 (inactive)	0 (inactive)	0 (inactive)	0 (inactive)	0 (inactive)	0 (inactive)	0 (inactive)	0 (inactive)	3		
O=C(O)C[C@H](O)C[C@H](O)/C=C/c1c(C2CC2)nc2ccccc2c1-c1ccc(F)cc1 [Pitavastatin calcium]	1	9	1 (active)	0 (inactive)	1 (active)	1 (active)	0 (inactive)	1 (active)	1 (active)	1 (active)	1 (active)	1 (active)	1 (active)	1 (active)	1 (active)	1 (active)	1 (active)		1	≤ 0.3
COc1cc(N2CCC(N)CC2)ccc1Nc1ncc(Cl)c(-c2c[nH]c3ccccc23)n1	3	≤ 0.3	1 (active)	0 (inactive)	1 (active)	1 (active)	1 (active)	1 (active)	1 (active)	1 (active)	1 (active)	1 (active)	1 (active)	1 (active)	1 (active)	1 (active)	1 (active)	1	3	1
Clc1ccccc1C(c1ccccc1)(c1ccccc1)n1ccnc1 [Clotrimazole]	9	9	1 (active)	0 (inactive)	1 (active)	1 (active)	0 (inactive)	1 (active)	1 (active)	0 (inactive)	0 (inactive)	0 (inactive)	0 (inactive)	1 (active)	1 (active)	0 (inactive)	0 (inactive)		9	9
Cc1cc(Nc2ccc(NC(=O)c3ccc(Nc4ccnc5ccccc45)cc3)cc2)nc(N)n1	1	1	1 (active)	0 (inactive)	1 (active)	1 (active)	1 (active)	1 (active)	0 (inactive)	1 (active)	1 (active)	1 (active)	1 (active)	0 (inactive)	1 (active)	1 (active)	1 (active)	1	9	1
CCOP(=O)(OCC)C(=Cc1cc(C(C)(C)C)c(O)c(C(C)(C)C)c1)P(=O)(OCC)OCC	9	9	1 (active)	0 (inactive)	1 (active)	0 (inactive)	0 (inactive)	0 (inactive)	0 (inactive)	0 (inactive)	0 (inactive)	0 (inactive)	0 (inactive)	0 (inactive)	0 (inactive)	0 (inactive)	0 (inactive)			
CC(C)COCC(CN(Cc1ccccc1)c1ccccc1)N1CCCC1 (configuration not stated) [bepridil]	9	9	1 (active)	0 (inactive)	1 (active)	1 (active)	1 (active)	1 (active)	1 (active)	1 (active)	1 (active)	1 (active)	0 (inactive)	1 (active)	1 (active)	1 (active)	0 (inactive)	9	9	9
COc1c(C=O)c(O)cc2c1C(=O)c1ccccc1C2=O [Damnacanthal]	9	3	1 (active)	0 (inactive)	1 (active)	1 (active)	0 (inactive)	1 (active)	0 (inactive)	1 (active)	1 (active)	0 (inactive)	1 (active)	1 (active)	1 (active)	1 (active)	1 (active)		9	3
Cc1noc(C)c1-c1ccc2c(c1)nc(CCc1ccc(OCCCN(C)C)cc1)n2CCN1CCOCC1	9	3	1 (active)	0 (inactive)	1 (active)	1 (active)	1 (active)	1 (active)	1 (active)	1 (active)	1 (active)	1 (active)	1 (active)	1 (active)	1 (active)	1 (active)	1 (active)	3	9	9
O=S(=O)(c1cccc2cnccc12)N1CCCNCC1 [fasudil]	3	9	1 (active)	0 (inactive)	1 (active)	1 (active)	1 (active)	1 (active)	1 (active)	1 (active)	1 (active)	1 (active)	1 (active)	1 (active)	1 (active)	0 (inactive)	1 (active)	3	9	9
